In PubChem BioAssay (NCATS) one finds outcome data, which are given here for 40 molecules.

Inconclusive results are not listed. Active and inactive are the calls of the source. Calls come from the whole dose curve; as a rule, active = well fitted inhibition curve with a large enough effect; inconclusive = small, poorly fitted or top-dose-only effect; inactive = flat fitted curve, though single readings scatter.

In this assay the test system is astro (control astrocytes). In words: Drug repurposing screens with cells derived from glioblastoma tumor samples (AID 1345199). Note: nearly all actives have a fitted effect of over 40% in size. The note with it: viability, ATP luminescence, 48 h; series mostly up to 45.9 µM. As to the method: CD133+ cells were isolated from GBM patient biopsies and cultured as neurospheres. Neurospheres from four patients were used to screen the NCATS pharmaceutical collection (NPC) library of approved drugs and bioactive compounds. […] The neurospheres were incubated with drugs for 48 hours in 1536-well format, then assayed with an ATP content cell viability assay. […] These hits were cherry picked to confirm activity in the four original GBM lines screened plus three other slower growing GMB lines (unable to yield enough cells for a full primary screen). Variable activities of the confirmed primary hits in the different GBM patient lines were observed. The patient line 206 responded to the greatest number of compounds and line 923 responded to the least amount of active compounds.
Consider `C[n+]1ccccc1/C=N/O`, for which the outcome was inactive.

With `CN1C[C@@H]2C[C@H]1CN2c1cc2c(cc1F)c(=O)c(C(=O)O)cn2C1CC1`, the call was inactive.

Turning to `NC(=O)N[C@@H](CCC(=O)O)C(=O)O`, the molecule was called inactive.

As for `CC(=O)[C@@]1(O)CC[C@H]2[C@@H]3C[C@H](C)C4=CC(=O)C=C[C@]4(C)[C@@]3(F)[C@@H](O)C[C@@]21C`, the molecule was classed as inactive.

For `Cc1cc(OI)c(C(C)C)cc1-c1cc(C(C)C)c(OI)cc1C`, the outcome was inactive.

For the molecule `CN(C(=O)c1c(O)c2ccccc2n(C)c1=O)c1ccccc1`, the call was inactive.

`CCCCCCCCCCC(CO)CCCCCCCC` (stereo not given): the outcome was inactive.

In the case of `CC(CSC(=O)c1ccccc1)C(=O)N1C[C@@H](Sc2ccccc2)C[C@H]1C(=O)O` (stereo not given in full), the outcome was inactive.

Take `COc1ccccc1Oc1c(NS(=O)(=O)c2ccc(C(C)(C)C)cc2)nc(-c2ncccn2)nc1OCCO`: the outcome was inactive.

In the case of `Cc1ccc(S(=O)(=O)NC(=O)NC2CCCCC2)cc1`, the molecule was classed as inactive.

In the case of `NS(=O)(=O)c1ccc(C(=O)O)cc1`, the molecule was called inactive.

Regarding `CCCCCC(C)N` (stereo not given), the molecule was called inactive.

`CCCCCCCC(=O)OCC(COC(=O)CCCCCCC)OC(=O)CCCCCCC`: the molecule was called inactive.

In the case of `NC(=O)c1ccc([N+](=O)[O-])cc1Cl`, the molecule was classed as inactive.

On to `Cc1cc(C)nc(NS(=O)(=O)c2ccc(N)cc2)n1`, for which the molecule was called inactive.

For the molecule `CCOC(=O)c1cccnc1`, the molecule was called inactive.

As to `CC1CCc2cc(F)cc3c(=O)c(C(=O)O)cn1c23` (stereo not given), the outcome was inactive.

`CN1CCN(C(=O)C2CCCCC2)CC1`: the molecule was classed as inactive.

As for `Cc1onc(-c2ccccc2)c1-c1ccc(S(N)(=O)=O)cc1`, the molecule was classed as inactive.

Regarding `CCN(CC)CCOC(=O)C(c1ccccc1)c1ccccc1`, the call was inactive.

Consider `COc1ccc(C(=O)N2CCN(CC(=O)N3CCOCC3)CC2)cc1`, for which the result was inactive.

For the molecule `O=C(Cn1ccnc1[N+](=O)[O-])NCc1ccccc1`, the call was inactive.

For the molecule `CC(O)CCCCn1c(=O)c2c(ncn2C)n(C)c1=O` (stereo not given), the call was inactive.

Consider `CCCCCCCC(=O)OCC(O)CO` (stereo not given), for which the outcome was inactive.

With `FC(F)(F)C(Cl)Br` (stereo not given), the molecule was classed as inactive.

Regarding `CCC(C)(CN(C)C)OC(=O)c1ccccc1` (stereo not given), the molecule was called inactive.

`CC(=O)Nc1cccc(O)c1`: the molecule was called inactive.

Turning to `CC(=O)OC[C@H]1O[C@@](COC(C)=O)(O[C@H]2O[C@H](COC(C)=O)[C@@H](OC(C)=O)[C@H](OC(C)=O)[C@H]2OC(C)=O)[C@@H](OC(C)=O)[C@@H]1OC(C)=O`, the call was inactive.

In the case of `CCOC(=O)[C@H](CCc1ccccc1)N[C@@H](C)C(=O)N1Cc2cc(OC)c(OC)cc2C[C@H]1C(=O)O`, the call was inactive.

Regarding `Nc1c2c(nc3c1CCC3)CCCC2`, the outcome was inactive.

Take `Cc1[nH]c(C)c(Cl)c(=O)c1Cl`: the call was inactive.

Take `O=C(/C=C/c1ccccc1)OCc1ccccc1`: the outcome was inactive.

With `CCCOC(=O)c1ccc(N)cc1`, the molecule was called inactive.

Turning to `Cc1cc(-n2nc3ccc(Cl)cc3n2)c(O)c(C(C)(C)C)c1`, the call was inactive.

Take `NC(=O)CCCCC1CCSS1` (stereo not given): the outcome was inactive.

As to `O=c1[nH]c(=O)c2ccccc2o1`, the result was inactive.

As for `CC1CCN(CCCC(=O)c2ccc(F)cc2)CC1`, the call was inactive.

Consider `CCOc1cc(NC(C)=O)ccc1C(=O)OC`, for which the call was inactive.

On to `O=C(O)c1ccccc1OP(=O)(O)O`, for which the molecule was called inactive.

Regarding `COc1ccc(O)cc1`, the outcome was inactive.
